# Experimental data reported in ChEMBL document CHEMBL3988442, “University of Dundee, Small-Polar-MMV Screening Library” (2021).
# The campaign covered roughly 48,000 compounds. About 13,000 (27%) showed an effect of 50% or more. The list shows a part of the results.
# Test system: Wolbachia pipientis
# Assay: Anti-Wolbachia Cell-Based Screen
# Assay type: functional
# Parameters: scale not given: in the data most compounds retested in dose-response had high values
# Conditions: 5 µM
row,Structure (SMILES),Percent Effect [%]
1,CCOCc1cnc2n1CCN(C(=O)c1cn(C)c3ccccc13)C2C (stereo not drawn),101.9
2,COc1ccc(C)cc1C(C)NC(=O)NCCCn1cncn1 (stereo not drawn),6.959
3,c1ncn(CC2CN(Cc3noc(C4CC4)n3)CCO2)n1 (stereo not drawn),0.6807
4,Cn1c(NC(=O)CCS(=O)(=O)C2CCCC2)nc2cc(Cl)ccc21,1.786
5,CCC1CN(C(=O)COc2ccc(NC(C)=O)cc2)CCO1 (stereo not drawn),-18.64
6,Cc1cccnc1CN1CCN(C(=O)c2cnn(C(C)C)c2)CC1,94.71
7,CCc1ccc(C(C)NC(=O)CCc2nc(-c3nnc[nH]3)no2)cc1 (stereo not drawn),0.9549
8,CN(Cc1cnn(C)c1)C(=O)CN1CCCCC1Cn1cncn1 (stereo not drawn),-1.261
9,CCc1noc(C(C)N(C)Cc2cc(Br)ccc2OC)n1 (stereo not drawn),1.676
10,Cc1nc(CN2C[C@@H]3CN(C(=O)[C@H]4CCCO4)C[C@@H]3C2=O)cs1.O=C(O)C(F)(F)F,-7.059
11,O=C(Cc1ccccc1)NC[C@H]1Cn2ccnc2CO1,-7.774
12,Cn1c(Cn2ccnc2)nnc1C1CCN(C(=O)c2ccncc2)CC1,74.15
13,CN(CC(=O)N1CCCC1c1cnn(C)c1)c1ccc(Cl)cn1 (stereo not drawn),7.888
14,CCC(CCO)NS(=O)(=O)c1ccc(Br)cn1 (stereo not drawn),-13.92
15,Cc1cc(CN(C)C(=O)C2CCCN(C(=O)c3cccs3)C2)no1 (stereo not drawn),-2.385
16,CN(C)S(=O)(=O)N1CC[C@]2(C[C@H](OCc3ccncc3)CO2)C1.O=C(O)C(F)(F)F,20.75
17,CN1CCCN(c2nc(C3CC3)ns2)CC1,-64.99
18,O=C1CCC2(CCN(S(=O)(=O)c3ccccc3)CC2)N1CC1CC1,-5.701
19,CS(=O)(=O)NC1CCCN(C(=O)NCc2cc[nH]n2)C1 (stereo not drawn),-1.074
20,CC(NC(=O)CSCC#N)c1cccc(NC(=O)c2ccccc2)c1 (stereo not drawn),1.227
21,NS(=O)(=O)CCN1CCN(c2cc(F)ccc2F)CC1,-4.797
22,O=C(c1nc(=O)[nH][nH]1)N1CCCCCC1,-25.91
23,CCO[C@@H]1CCN(C(=O)c2cnc(C)cn2)[C@@H]1Cc1cnn(C)c1,-1.532

row,Structure (SMILES),Percent Effect [%]
1,CC(C)=CCN1CCN(C(=O)CSc2ccccn2)[C@H]2CS(=O)(=O)C[C@H]21,6.252
2,CCc1nnsc1-c1nc(C(C)C)nn1-c1ccc2c(c1)OCO2,11.97
3,CN1CCCC(NC(=O)c2ccc(C(=O)c3cc[nH]c3)cc2)C1 (stereo not drawn),107.5
4,O=C(CN1CC(n2cccn2)C1)NCCc1ccc(F)cc1,97.63
5,CC(C)CC(C)(CNC(=O)c1cnccn1)NC(=O)c1cnccn1 (stereo not drawn),15.43
6,Cc1ccc(S(=O)(=O)N2CCC(S(C)(=O)=O)CC2)cc1C,132.3
7,Fc1ccc(CNCc2cc(Br)c3c(c2)OCO3)cc1,-17.14
8,COCc1ccc(CNC(=O)C2=NN(c3ccccc3)C(=O)CN2)cc1,-5.383
9,CCS(=O)(=O)N1CC(c2nc(-c3ccncc3)no2)C1,-18.6
10,CC(C)CC(=O)N(C)Cc1nc(C(F)(F)F)cs1,105.6
11,COC(=O)Cn1c(=O)nc2n1C(=O)N(c1ccccc1)C2,-2.891
12,COc1ccc(C(=O)N2CCO[C@H]3[C@@H](OCC4CC4)CC[C@@H]32)cc1F,-14.51
13,COc1ccc2c(c1)CCCN(C(=O)NCC1CCCO1)C2 (stereo not drawn),114.2
14,CN(Cc1ccco1)C[C@H]1OC[C@@H]2CN(c3ncc(F)cn3)CC[C@@H]21.O=C(O)C(F)(F)F.O=C(O)C(F)(F)F,81.17
15,CCN1CCc2onc(CNc3ncccn3)c2C1,1.38
16,CC(C)C(=O)Nc1ncn(Cc2cccc(Br)c2)n1,13.22
17,Cc1cc(CNC(=O)CCc2ccc(S(N)(=O)=O)cc2)no1,-2.333
18,CCS(=O)(=O)N1CCCc2ccc(NC(=O)Cc3ccc(F)cc3)cc21,-6.577
19,COCC(=O)N1CCC2(CC1)COc1ccccc1S(=O)(=O)N(C)C2,78.61
20,CC(C#N)CN(C)C(=O)CCNC(=O)OC(C)(C)C (stereo not drawn),95.62
21,CCOc1ccc(S(=O)(=O)NCCc2ccc(N(C)C)cc2)cc1C,13.74
22,CN1CCN(Cc2ccccc2CNC(=O)c2ccc(Br)cc2)CC1,1.874
23,CCn1nc(C)c(CCNC(=O)c2coc(CN3CCOCC3)c2)c1C,-5.303

row,Structure (SMILES),Percent Effect [%]
1,Cc1cc(NC(=O)CN2CCn3c(nnc3C3CC3)C2)n(C)n1,-5.451
2,Cc1cc(C(=O)N2CCCC2CN2CCCC2)no1 (stereo not drawn),0.09079
3,COc1ccc2nc(C3CC3)cc(C(=O)NCCc3nnc[nH]3)c2c1,-12.63
4,Cc1nc2c(c(=O)n1C)CN(C(=O)C1CCN(C(=O)C3CCC3)CC1)C2,-3.258
5,CCS(=O)(=O)N1CCC(c2nn(CCN(C)C)c3ncccc23)C1 (stereo not drawn),95.82
6,COc1cc(C(=O)N(Cc2cnn(C)c2)C(C)C)ccc1OC(C)C,121.6
7,Cc1nc(CCCNC(=O)c2coc(CN3CCOCC3)c2)sc1C,-5.742
8,COC(C)C(=O)Nc1cc(C(=O)N2CCSCC2)ccc1C (stereo not drawn),-22.96
9,O=C(NC[C@H]1C[C@@H]2CN(C(=O)c3ccco3)C[C@@H]2O1)c1ccsc1,124.8
10,Cc1nc(C)n(CC2CN(CCCOc3ccccc3C)CCO2)n1 (stereo not drawn),-2.427
11,O=C1NC(c2ccccc2)=N[C@@]12CC[C@@H]1CN(Cc3ccncc3)C[C@@H]12,-3.809
12,COc1ncccc1CNC(=O)N1CCC(CNC(C)=O)CC1,18.77
13,COC(=O)CC1CCCCN1CC(=O)Nc1cc(F)ccc1F (stereo not drawn),97.72
14,Cc1ccc(C(=O)NCCC2CN(C3CCCC3)CCO2)c(C)c1 (stereo not drawn),105.7
15,CC(C)NC(=O)N1CCN2C(=O)OC[C@H]2C1,-2.318
16,Cc1ncc2c(n1)CCN(C(C(N)=O)c1ccccc1)C2 (stereo not drawn),-10.42
17,O=C(Cc1cn2ccsc2n1)N(Cc1ccco1)CC1CCCO1 (stereo not drawn),1.448
18,O=C(CN1CCCC1CCCO)NCc1ccccn1 (stereo not drawn),111.1
19,CC(O)CN1CCN(C(=O)CCOc2ccccc2F)CC1 (stereo not drawn),109.3
20,Cc1cc(C)n(CC2CCCN2C(=O)c2c[nH]c3ncccc23)n1 (stereo not drawn),-7.335
21,CN(C)Cc1cc(=O)n2c(n1)CN(S(=O)(=O)C1CC1)CCC2.O=C(O)C(F)(F)F,96.54
22,CC(C)N(C)Cc1cc(=O)n2c(n1)CN(S(=O)(=O)C1CC1)CCC2.O=C(O)C(F)(F)F,109.3
23,Cc1nc(NC(=O)C(C)N2CCN(c3ncccn3)CC2)sc1C (stereo not drawn),-4.452

row,Structure (SMILES),Percent Effect [%]
1,O=c1[nH]nc(C2CC2)n1-c1cccc(Cl)c1,12.75
2,COc1ccc(CC(=O)N2CCC(c3n[nH]c(C4CC4)n3)CC2)cc1,-2.488
3,Cc1ccc(-c2nc(CN(C)C3CCS(=O)(=O)C3)cs2)o1 (stereo not drawn),-14.87
4,CCc1nc(C)c(C2CC(=O)Nc3c2c(-c2ccccn2)nn3C)[nH]1 (stereo not drawn),6.33
5,CCc1cccc(C)c1NC(=O)c1ccccc1N(C)S(C)(=O)=O,89.09
6,c1nc(C2CCCCO2)ncc1CN1CCOCC1 (stereo not drawn),157.1
7,CCc1nccn1C1CCCN(C(=O)c2cnc[nH]2)C1 (stereo not drawn),2.73
8,Cc1cc(C(=O)N2CCCC(n3cncn3)C2)c(C)n1C1CC1 (stereo not drawn),0.2394
9,CS(=O)(=O)NC1CCN(C(=O)c2ccc(Br)o2)C1 (stereo not drawn),-2.031
10,NC(=O)Nc1cccc(CNC(=O)CCCOCc2ccccc2)c1,-14.12
11,O=S(=O)(NCC1CCOc2ccccc2C1)N1CCOCC1 (stereo not drawn),11.66
12,CSc1ncccc1C(=O)NCCC(O)c1cc(C)oc1C (stereo not drawn),-1.719
13,O=C(COCC1CC1)N1CCCC1c1nc(-c2ccccc2F)c[nH]1 (stereo not drawn),4.201
14,CN(C)C(=O)N1CCC2(CC(=O)N(c3ccc4c(c3)OCO4)C2)C1 (stereo not drawn),3.437
15,Cc1cccc2[nH]c(C3CCN(C(=O)c4ccc[nH]4)CC3)nc12,-3.208
16,CCOCC(O)CN1CCN(C(=O)c2cccc3[nH]ncc23)CC1 (stereo not drawn),-8.301
17,CNc1nccc(C2CCCCN2Cc2cnn3cccnc23)n1 (stereo not drawn),117.1
18,CCN(C)C(=O)c1cc(-c2cn(C(C)C)cn2)n2ccccc12,4.681
19,COc1ccc2c(c1)CN(c1cc(N3CCCC3CO)ncn1)CC2 (stereo not drawn),-11.42
20,O=C1CN(C(=O)OCc2ccccc2)CC(O)CN1Cc1ccco1 (stereo not drawn),93.23
21,CC(C)c1nc(CC(=O)N(C)Cc2ccc3c(c2)OCO3)cs1,-4.138
22,Cc1nn(C)c(C)c1C1CCCN1Cc1nnc(C2CC2)n1C (stereo not drawn),-7.496
23,CN(Cc1n[nH]c2c1CCC2)C(=O)c1cccc(CCC(C)(C)O)c1,10.18

row,Structure (SMILES),Percent Effect [%]
1,Cc1cc(F)c2c(c1)CCCN2C(=O)c1cncc(Br)c1,14.39
2,Cc1nc(COC[C@@]23CCC[C@@H]2CN(CC2CCOCC2)C3)cs1.O=C(O)C(F)(F)F,1.66
3,O=C(O)C(F)(F)F.O=C(O)C(F)(F)F.O=C(c1cnccn1)N1CCCC2(CCN(Cc3cccnc3)C2)C1 (stereo not drawn),-9.392
4,CCN(CC)CCn1ccnc1-c1cccc(O)c1,9.33
5,Cc1cccc(CN2C(=O)CCC23CCN(C(=O)c2ccco2)CC3)n1.O=C(O)C(F)(F)F,108.9
6,O=C(NCc1cscn1)NC1CCN(c2ncccc2Cl)C1 (stereo not drawn),-8.414
7,COCCN1C(=O)CO[C@H]2CN(CCCc3ccccc3)C[C@H]21,-4.545
8,O=C(NCCCNC(=O)c1ccccc1)Nc1ccc(F)cc1F,98.16
9,CN(Cc1ccc(OCC(=O)N2CCOCC2)cc1)S(C)(=O)=O,-1.865
10,OCc1c(Cl)ncn1-c1ccccc1,94.93
11,CC(C)OCCN1CCc2cncnc2C1,-3.318
12,Cl.O=C1CC(NCc2cnc(N3CCCC3)nc2)CN1c1ccccc1 (stereo not drawn),36.64
13,Cc1ccc(Oc2ccc(NC(=O)NCC3CCOC3)cn2)cc1C (stereo not drawn),-4.291
14,CCC(CC)c1cc(CNC(=O)N2CCCN(C(C)=O)CC2)on1,-7.46
15,CC(=O)N1CCC2(CC1)C(=O)N(C)c1c(F)cccc12,2.868
16,CN(c1ncc(S(N)(=O)=O)s1)C1CCC1,11.92
17,C1CN(c2nc3c(c(NC4CC4)n2)CN(CC2CCOC2)CC3)CCO1 (stereo not drawn),-9.007
18,CN1C(=O)C2(CCN(C(=O)c3ccccc3)CC2)c2cc(F)ccc21.Cl,-1.303
19,O=C(O)C(F)(F)F.O=C(O)C(F)(F)F.c1ccc(OCc2n[nH]c3c2CN(Cc2cccs2)C3)nc1,-9.854
20,c1cnnc(N2CCCC2CNCc2nc(C3CC3)no2)c1 (stereo not drawn),6.175
21,CC(=O)N1CCN(c2cc(-n3cnc(C)c3C)nc(C)n2)CC1,-7.107
